# According to PubChem BioAssay AID449762 (Southern Research Specialized Biocontainment Screening …, 2010):
# Out of some 330,000 compounds screened, about 1,900 (0.58%) were called active. Roughly 4% stayed inconclusive and do not appear here. Only a sample is shown. Entries with a potency or affinity are not part of this list. A number with no mark means an inactive call. Cut-off read from the data, not from the text of the source: inconclusive = inhibition above about 70% without an active follow-up result; inactive = below that.
# Assay: M. tuberculosis growth inhibition, HTS (AID 449762);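 note: bacterial growth assessed after seven days of incubation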
# Settings: M. tuberculosis H37Rv growth inhibition, 7H9 media; at 25 µM; stronger effect = higher value
row,SMILES,inhibition [%]
1,COc1ccc(/C=C/C(=O)c2ccc(OC)cc2OC)cc1,58.4
2,COc1ccc2cc(C(=O)/C=C/c3cc(OC)c(O)c(OC)c3)ccc2c1,36.1
3,CC(=O)c1cccc(N2C(=NC(=O)CCc3ccccc3)SC3CS(=O)(=O)CC32)c1 (centres undefined),1.65
4,Cc1ccc(S(=O)(=O)NNC(=O)CCC(=O)Nc2ccc(C)cc2C)cc1,5.58
5,COc1cc(SC)ccc1C(=O)OCC(=O)NC1CCCCC1,-4.21
6,CCCCCCC1CC(CC(=O)Nc2ccc([N+](=O)[O-])cc2)C(=O)O1 (centres undefined),5.26
7,CCCCCC1CC(CC(=O)Nc2ccc([N+](=O)[O-])cc2)C(=O)O1 (centres undefined),68.8
8,O=C(CCNS(=O)(=O)c1ccc(F)c(Cl)c1)NCc1ccccc1F,-9.24
9,O=C(COC(=O)Cc1ccsc1)NCc1ccc(Cl)cc1,8.12
10,Cc1cc(C)c(C(=O)CC(=O)c2ccccc2Cl)c(O)c1,6.33
11,Cc1cccc(C(=O)CC(=O)c2cc(Cl)ccc2O)c1,0.28
12,Cc1ccc(-c2nnc(SCC(=O)N/N=C/c3c(C)nn(-c4ccccc4)c3C)n2-c2ccc(C)cc2)cc1,5.96
13,CCCN1CCN(CC(O)COC(c2ccc(OC)cc2)c2ccc(OC)cc2)CC1 (centres undefined),6.36
14,COc1ccc(CCN(C)CC(O)COC(c2ccc(F)cc2)c2ccc(F)cc2)cc1OC (centres undefined),6.55
15,O=C(NN1CC(C(=O)OCc2ccc(Cl)cc2Cl)CC1=O)c1ccccc1 (centres undefined),-12
16,O=C(c1ccc(C(=O)N2CCN(c3ccccc3F)CC2)nc1)N1CCN(c2ccccc2F)CC1,-7.27
17,CC1(OC(=O)c2cccs2)C(=O)C=C2C=C(c3ccsc3)OC=C2C1=O (centres undefined),-0.64
18,O=C(Nc1ccc(Cn2ccnc2)cc1)c1cccc(C(F)(F)F)c1,7.08
19,O=C(CSC1CCCCC1)Nc1nccs1,-8.08
20,CC(C)C(=O)Nc1ncc(Cc2ccccc2Cl)s1,-0.61
21,O=C(Nc1ncc(Cc2ccccc2Cl)s1)c1ccc([N+](=O)[O-])cc1,10.6
22,COc1ccc(C(=O)OCC(=O)Nc2c(C)cccc2C)cc1,0.88
23,CC1CCCC(NC(=O)CSC2=Nc3ccccc3C3CC=NN23)C1C (centres undefined),11.7

row,SMILES,inhibition [%]
1,Cc1cc(C)n(-c2nc(NCCO)c3c4c(sc3n2)CCCC4)n1,10.4
2,Cc1cc(C)n(-c2nc(NCCCN(C)C)c3c4c(sc3n2)CCCC4)n1,9.07
3,CN1CCN(/N=C/c2ccc(Br)cc2)CC1,2.12
4,O=C(NN=Cc1cccc([N+](=O)[O-])c1)c1cc(-c2cccnc2)nc2ccccc12,5.59
5,CC1=CC(=O)C(C(C)C)=C/C1=N/OC(=O)c1cccc([N+](=O)[O-])c1,-5.41
6,CC1=CC(=O)C(C(C)C)=CC1=NC(=O)c1ccc(C)cc1,3.21
7,CCCOc1ccc(-c2csc3ncn(Cc4ccc(C(=O)O)cc4)c(=O)c23)cc1,11.8
8,CC1CCc2nc(/C(C#N)=C/c3ccncc3)sc2C1 (centres undefined),17.6
9,COc1cc(/C=C(\C#N)c2nc3c(s2)CCCC3)ccc1O,67.9
10,O=C(NCCC(=O)N1CCN(c2ccccn2)CC1)c1ccc(Cl)cc1,9.44
11,CC1(C)Cc2c(cnn2-c2ccccc2)C(=O)/C1=N\NC(=O)c1ccccc1O,0.99
12,CC1(C)Cc2c(cnn2-c2ccccc2)C(=O)/C1=N\NC(=O)c1ccccc1,6.2
13,COc1cccc(C2CC(c3ccc(Br)cc3)=NN2C(=O)c2ccncc2)c1OC (centres undefined),10.4
14,C=C1CCC[C@]2(C)C[C@H]3OC(=O)C(CNC(C)CC)[C@H]3CC12 (some centres undefined),7.33
15,C=C1CCC[C@]2(C)C[C@H]3OC(=O)C(CNCC(C)C)[C@H]3CC12 (some centres undefined),-0.86
16,CN(C)C(=O)c1ccc(Cl)cc1[N+](=O)[O-],-3.01
17,COc1ccc(S(=O)(=O)N(C)C[C@H]2Oc3c(NC(=O)NC(C)C)cccc3C(=O)N([C@H](C)CO)C[C@@H]2C)cc1,-6.16
18,c1ccc(-c2csc3ncnc(NCCCN4CCOCC4)c23)cc1,0.1
19,O=c1c2ccccc2nc2c3ccccc3c(NCCN3CCOCC3)nn12,7.65
20,COc1cccc(CNS(=O)(=O)c2c(C(=O)N3CCCC3)c(C)n(C)c2C)c1,3.63
21,COc1ccc(N2CC(C)Cn3c2nc2c3c(=O)[nH]c(=O)n2C)cc1 (centres undefined),-7.69
22,NC(=O)c1c(NC(=O)CSc2nnc(Cc3ccccc3)n2Cc2ccco2)sc2c1CCC2,55.7
23,CC(=O)OCC1OC(n2ccc3ccccc32)C(OC(C)=O)C(OC(C)=O)C1OC(C)=O (centres undefined),-6.94

row,SMILES,inhibition [%]
1,O=C(CN1CCN(S(=O)(=O)c2ccc(F)cc2)CC1)Nc1ccc(Cl)c(C(F)(F)F)c1,3.5
2,CC(=O)c1cccc(OCC(=O)N2CCN(CC(=O)Nc3cccc(F)c3)CC2)c1,-12.4
3,CCOc1ccccc1NC(=O)c1sc2nc(C)nc(N3CCOCC3)c2c1C,10.4
4,COc1ccc(NC(=O)c2sc3nc(C)nc(N4CCOCC4)c3c2C)c(OC)c1,-1.8
5,CC(C)(C)OC(=O)C[C@H]1C/C=C\C[C@H](CC(=O)N(CCO)Cc2ccccc2)C(=O)N[C@@H](c2ccccc2)COC1=O,-6.06
6,COc1ccc(OC)c(NS(=O)(=O)Cc2ccccc2)c1,-14.1
7,Cc1cc(=O)oc2c(C)c(OC(C)C(=O)NCC3CCC(C(=O)O)CC3)ccc12 (centres undefined),1.04
8,Cn1ncc(Cl)c1C(=O)Nc1nnc(C2CC2)s1,-2.94
9,N#CCCN(C(=O)COC(=O)CCc1nc2ccccc2c(=O)[nH]1)c1ccc(F)cc1,-3.42
10,N#CCCN(C(=O)COC(=O)Cc1c[nH]c2ccccc12)c1ccccc1,1.58
11,COc1ccc(NC(=O)C2CCN(S(C)(=O)=O)CC2)cc1,-4.9
12,O=C(CC1SC(=NCC2CCCO2)NC1=O)Nc1cccc2ccccc12 (centres undefined),6.34
13,CC(Oc1ccc(Br)cc1)C(=O)NCC(C)(C)N1CCOCC1 (centres undefined),4.22
14,COc1cccc(CC(=O)N2CCN(c3ccccc3[N+](=O)[O-])CC2)c1,5.35
15,COc1ccc(-c2ccc(-c3noc(C)n3)c(OC)n2)cc1,5.33
16,CCc1nc(-c2ccc(-c3ccc(OC)cc3)nc2OC)no1,68.2
17,COc1cc(OC)cc(OCC(O)Cn2ccnc2)c1 (centres undefined),7.96
18,CCC(CC)C(=O)Nc1cc(C(=O)NCCc2ccccc2)ccc1Cl,1.26
19,Cc1ccc(NC(=O)CN2C(=O)NC(Cc3ccccc3)C2=O)c(Br)c1 (centres undefined),-0.06
20,Cc1ccc(SCCC(=O)OC(C(=O)NC(N)=O)C(C)C)cc1 (centres undefined),-4.48
21,CCCCn1nc(C(=O)NCc2ccccc2CN2CCCC2)c2ccccc2c1=O,-5.37
22,CCn1nc(C(=O)N[C@@H](CCSC)c2nc3ccccc3[nH]2)c2ccccc2c1=O,1.2
23,CCCn1nc(C(=O)Nc2cc(C(=O)OC)ccc2C)c2ccccc2c1=O,3.29

row,SMILES,inhibition [%]
1,CSCC[C@H](NC(=O)c1nn(C)c(=O)c2ccccc12)c1nc2ccccc2[nH]1,-4.72
2,Cn1nc(C(=O)Nc2ccccc2N2CCCC2)c2ccccc2c1=O,54.7
3,CCCn1nc(C(=O)NNC(=O)c2ccc(OC(F)F)cc2)c2ccccc2c1=O,3.96
4,C/C(=N\NC(=O)CNC(=O)C1COc2ccccc2O1)c1ccc(Cl)cc1 (centres undefined),1.09
5,COc1ccc(/C=C/C(=O)OCC(=O)Nc2ccc(Cl)cn2)cc1,10.3
6,CN1CC[n+]2cnc3ccccc3c21,-2.8
7,CC1(C)CC(NC(=O)C2CCN(S(=O)(=O)c3ccccc3C(F)(F)F)CC2)CC(C)(C)N1,-16.1
8,COc1ccccc1C(=O)COC(=O)Cn1nc(C)c([N+](=O)[O-])c1C,-2.3
9,CCc1cc(=O)oc2c3c(cc(OCC(=O)NCCN4CCOCC4)c12)OC(C)(C)CC3,-4.22
10,c1ccc(-n2ccnc2)cc1,62.1
11,c1ccc(-c2nc(-n3ccnc3)nc(-n3ccnc3)n2)cc1,22.2
12,c1ccc(Cn2cc(-c3cccnc3)cn2)cc1,7.26
13,CCCOP(=O)(O)c1c([N+](=O)[O-])cc(C(F)(F)F)cc1[N+](=O)[O-] (tested in a mixture with another compound),-2.65
14,Nc1cc(C(F)(F)F)cc([N+](=O)[O-])c1N,18
15,COC(=O)c1ccc(CNC(=O)C2CCC(=O)N(CCCc3ccccc3)C2)cc1 (centres undefined),-9.71
16,O=C(NC1CCCCCCC1)c1ccccc1O,6.43
17,O=C(NC1CCCC1)c1ccccc1-c1ccccc1,64.1
18,CN(Cc1ccccc1)S(=O)(=O)c1cccc2nsnc12,-5.13
19,COC(=O)[C@@H](NC(=O)O[C@@H]1C(=O)c2cc(Br)ccc2O[C@H]1c1cccc(OC)c1)C(C)C,8.75
20,COc1ccc2c(c1)O[C@@H](c1cccc(C(F)(F)F)c1)[C@H](OC(=O)NCCc1ccc(OC)c(OC)c1)C2=O,8.51
